# Source: PubChem BioAssay AID686979 (National Center for Advancing Translational Sciences (NCATS), 2013)
# Values joined by “and” are separate entries in the source; they are usually repeats but may differ in a detail not shown here. Identical values can stand only once. Out of some 420,000 compounds screened, about 50,000 (12%) were called active. Another 26% or so got no clear call; they are omitted. This excerpt belongs to a sample that is enriched for actives. Unmarked numbers belong to inactive results. The call rests on the fitted dose curve; in most records, active means well fitted inhibition curve with a large enough effect; inconclusive means small, poorly fitted or top-dose-only effect; inactive means flat fitted curve, though single readings scatter.
# Test: qHTS for Inhibitors of human tyrosyl-DNA phosphodiesterase 1 (TDP1): qHTS in cells in presence of CPT; further: nearly all actives have a fitted effect of over 55% in size
# Conditions: chicken DT40 Tdp1-/-;hTDP1 cells + 20 nM CPT, ATP luminescence, 48 h; series mostly up to 46.2 µM; activity change, negative = growth inhibition: at the top concentration
# Method in brief: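 Cell growth measured by CellTiter-Glo luminescence after a minimum 48 h, 37 C compound exposure with 20 nM CPT in Tdp1-knockout DT40 cells stably expressing hTDP1, seeded 400/well; qHTS titration format.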
# On the % scale 0 is the no-effect control and ±100 the full control effect; potency means the concentration at half of the fitted maximal effect.
Compound,"activity change, negative = growth inhibition",Potency
Cc1ccc(CNC(=O)Cn2c(=O)ccc3cc(S(=O)(=O)N4CCCC4)ccc32)cc1,-22.5%,–
O=C(NCc1ccccc1)C1CCN(S(=O)(=O)c2ccc3[nH]c(=O)ccc3c2)CC1,-5.45%,–
Cc1cc2nc(NC(=O)c3ccc(S(=O)(=O)N4CCOCC4)cc3)sc2cc1C,-6.36%,–
Cc1cc(OCCCCOc2ccc(C#N)cc2)ccc1[N+](=O)[O-],–,13 µM (active)
COc1cc(OC)cc(C(=O)Nc2cc3nn(-c4ccccc4)nc3cc2Cl)c1,–,11.6 µM (active)
Cc1ccc(C(=O)CN2C(=O)NC3(CCOc4ccccc43)C2=O)s1 (stereo not given),-10.5%,–
COc1ccc(S(=O)(=O)Nc2ccc(S(=O)(=O)N3CCCCC3)cc2)cc1OC,1.55%,–
Cc1cc(C)n2nc(C(=O)N3CCN(Cc4ccc5c(c4)OCO5)CC3)nc2n1,2.69%,–
CCOc1ccc(OCc2ccc(C(=O)N(C)c3ccccc3)o2)cc1,-3.27%,–
CN(C)S(=O)(=O)c1ccc(NC(=O)COC(=O)c2n[nH]c3ccccc23)cc1,–,14.6 µM (active)
CC1CCCC(NC(=O)COC(=O)[C@@H]2CC(O)CN2S(=O)(=O)c2ccc3c(c2)OCCO3)C1C (stereo not given in full),-19.9%,–
Cc1cn(COC/C=C/c2ccccc2)c(=O)[nH]c1=O,-9.62%,–
Cc1oc2cc3oc(=O)ccc3cc2c1C,-2.18%,–
CCC(C)NC(=O)c1cc(Cl)ccc1OC (stereo not given),-7.43%,–
CCCCNC(=O)CSc1nc2n[nH]c(C)c2c(=N)n1-c1cccc(Cl)c1C,–,16.4 µM (active) and 11.6 µM (active)
CC(C)C(=O)Nc1c2c(nn1-c1ccccc1)CSC2,-4.66%,–
CC(C)Sc1ncnc2c1cnn2-c1ccccc1,-7.47%,–
CNc1cc(-c2c(OC)cccc2OC)ncn1,-8.09%,–
Cc1ccc(S(=O)(=O)N2[C@@H](c3ccc(Br)cc3)C(C(=O)O)=C[C@H]2CC2CCCC2)cc1,3.8%,–
C=CCO/N=C/C1=C(O)C(C(=O)OC)C(C)(C)CC1=O (stereo not given),3.24%,–
CC(=O)c1cccc(NC(=O)C2CCCN2S(=O)(=O)c2cccc3nsnc23)c1 (stereo not given),9.59%,–
CCCCNC(=O)c1ccc2c(c1)NC(=O)C(C(C)C)N2 (stereo not given),-22%,–
CCOc1ccc(-n2cnc3c(=O)[nH]c(N)nc32)cc1,2.7%,–
CC(C)CC(=O)Nc1ccc(Cc2ccncc2)cc1,-22.1%,–
Cc1ccc(NC(=O)Nc2cccnc2)cc1,4.49%,–

Compound,"activity change, negative = growth inhibition",Potency
Cc1noc(C)c1S(=O)(=O)N(C)C[C@H]1Oc2ccc(NC(=O)C3CC3)cc2C(=O)N([C@H](C)CO)C[C@@H]1C,-15.8%,–
CSc1ccccc1NC(=O)COC(=O)CCCOc1ccc(C)cc1,-3.52%,–
Cc1c(C(=O)NC(=S)NCc2cccnc2)oc2ccccc12,-16.7%,–
Cc1cc(OCC(=O)NC2CCN(C)CC2)ccc1[N+](=O)[O-],-5.16%,–
COC(=O)CNC(=O)c1ccccc1[N+](=O)[O-],1.96%,–
CCCCCCC(O)(CCN1CCCCC1)c1ccccc1 (stereo not given),6.69%,–
CC(=O)N1CCN(C(=O)Nc2cccc(C(F)(F)F)c2)CC1,-2.53%,–
Cc1nc2ccccc2c(=O)n1Cc1ccc([N+](=O)[O-])cc1,-21.5%,–
Cc1cc(S(=O)(=O)NCc2ccccn2)c(Cl)cc1Cl,-2.32%,–
CC(=O)Nc1ccc(NC(=O)C(C)n2c3ccccc3c3nc(=O)cc(C)n32)cc1 (stereo not given),-1.13%,–
S=C(NCCC1=CCCCC1)Nc1ccccc1,–,16.4 µM (active)
Cc1ccc(S(=O)(=O)N(CC(O)CN2CCCCC2)c2cccc([N+](=O)[O-])c2)cc1 (stereo not given),3.37%,–
COc1ccc(CCNC(=O)COc2cc(C)cc3oc(=O)c(C)c(C)c23)cc1OC,4.77%,–
COc1cc(NC(=O)Cn2nc(-c3ccc(C)c(C)c3)ccc2=O)cc(OC)c1,–,20.6 µM (active)
O=C(CNC(=O)c1ccc2ccccc2c1)Nc1ncccc1O,-13.9%,–
CCCc1cc(=O)oc2c(C)c(OCC(=O)Nc3ccccn3)ccc12,-26.1%,–
COc1ccc(/C=C2\N=C3CCCN3C2=O)cc1,-10.1%,–
Fc1ccc(NC(=S)N2CCc3[nH]c4ccccc4c3C2)cc1,-0.771%,–
O=C(NC1CCC(O)CC1)c1ccccc1OCc1ccc(F)cc1 (stereo not given),-15%,–
O=C(CSc1nccc(=O)[nH]1)Nc1ccc(N2CCOCC2)c(Cl)c1,-2.28%,–
CC1(C(=O)NCCc2c[nH]c3ccccc23)C=CC2(CCCCC2)N1C(=O)c1ccccc1 (stereo not given),–,18.4 µM (active)
CCc1ccc2c(c1)C1(NN=C(c3ccccc3)S1)C(=O)N2 (stereo not given),–,2.91 µM (active)
Cc1nnnn1/C(=C\c1ccccc1)C(=O)OCC(=O)N1CC2(C)CC1CC(C)(C)C2 (stereo not given),–,13 µM (active)
COc1cc(OC)nc(N/N=C(\c2ccccc2)c2ccncc2)n1,-0.201%,–
O=C(CCSCc1ccccc1F)N1CCN(c2ccc(Cl)cc2)CC1,–,23.1 µM (active)

Compound,"activity change, negative = growth inhibition",Potency
FC(F)(F)c1nnc2c3ccccc3c(Cl)nn12,–,5.17 µM (active)
CCOC1=C2CN(S(=O)(=O)c3ccc(C)cc3)[C@H](c3cccs3)C[C@H]2[C@H]2C(=O)N(c3ccccc3)C(=O)[C@H]2C1,-20.8%,–
CC(NC(=O)COc1cccnc1[N+](=O)[O-])c1ccc(Cl)cc1Cl (stereo not given),-21.6%,–
CC1CCCCN1CC(=O)NCc1ccc2c(c1)OCO2 (stereo not given),-6.16%,–
Cc1nc2ccccc2cc1O,-22.8%,–
COc1cc(/C=C/C(=O)OCC(=O)NCCCc2ccccc2)ccc1O,-9.29%,–
Cc1cc(C)c(NC(=O)C[N+](C)(C)CC(O)COc2cccc3ccccc23)c(C)c1 (stereo not given),–,18.4 µM (active)
Cc1cccc(-n2c(C)cc(/C=N/NC(N)=S)c2C)c1,–,10.3 µM (active)
CCCCC(=O)N(C)c1c(CC)nc2c(OCc3ccc(Cl)cc3Cl)cccn12,–,20.6 µM (active)
O=C(CCCOc1ccccc1)NNC(=O)c1ccc(Cl)cc1,1.38%,–
Nc1nc(NC(=O)/C=C/c2ccc(F)cc2)nn1-c1ccccc1,-18.1%,–
COC(C[C@H](O)CC(=O)[C@@H](C)OCc1ccccc1)OC,-0.491%,–
Cc1occc1-c1nnc(SCC(=O)NC2CCCCC2)o1,-8.72%,–
CC(C)=C1SC(N2CCN(c3cccc(C)c3)CC2)=NC1=O,–,20.6 µM (active)
CCc1cccc(CC)c1NC(=O)COc1ccccc1C(=O)c1cc(C#N)c(=O)n(C2CCCCC2)c1,–,18.4 µM (active)
O=c1c2ccccc2nc(CSc2nnnn2-c2ccccc2)n1-c1ccccc1,-15.2%,–
Cc1ncn(C23CC4CC(CC(O)(C4)C2)C3)n1,2.94%,–
Cc1ccc(-c2ccc(=O)n(CC(=O)NCCCN3CCCCC3)n2)cc1,-0.122%,–
CCC(C)N(C(=O)COC(=O)C1C(C(=O)OC)=C(C)NC(C)=C1C(=O)OC)C1CCS(=O)(=O)C1 (stereo not given),0.101%,–
O=C(COC(=O)c1cccc(Cl)c1)NC(=O)NCc1ccccc1,-2.34%,–
Cc1cccc(NC(=O)C2CCN(C(=O)NC3CCCCC3)CC2)c1,2.85%,–
O=C(NCc1cccc(Cl)c1)C1CCN(c2nnc(N3CCCC3=O)s2)CC1,-13.8%,–
O=C1OC(C(=O)Nc2cccc(Br)c2)Cc2ccccc21 (stereo not given),8.89%,–
O=C(Oc1c(-c2ccco2)oc2ccccc2c1=O)c1cccnc1,–,16.4 µM (active)
CC(=O)Nc1ccc(NC(=O)COC(=O)C2CCC(C(C)(C)C)CC2)cc1 (stereo not given),-21.5%,–

Compound,"activity change, negative = growth inhibition",Potency
Cc1ccc(C(=O)Nc2cccc(-c3nc(CNC(=O)c4ccccc4-n4cccn4)c(C)o3)c2)s1,-16.4% [at 9.04 µM],–
COc1ccc(CCNS(=O)(=O)c2ccc(F)cc2)cc1OC,-13.6%,–
CN(Cc1ccccc1)C(=O)c1ccc(NC2=NC3CS(=O)(=O)CC3S2)cc1 (stereo not given),2.81%,–
COc1ccccc1/C=N/N1CCN(Cc2ccccc2Cl)CC1,11.4%,–
O=c1n(Cc2cccc(C(F)(F)F)c2)c2ccccc2c2nc(-c3ccccc3)nn12,–,23.1 µM (active)
CC(=O)c1c(C)[nH]c(C(=O)Nc2cc(S(=O)(=O)N(C)C)ccc2C)c1C,-11.6%,–
O=C(c1cc(-c2ccc(Cl)s2)nc2ccccc12)N1CCOCC1,-5.37%,–
COc1cccc(N2CCN(S(=O)(=O)c3ccc4c(c3)CCCN4C(C)=O)CC2)c1,-26.4%,–
Cc1cccc(NC(=O)c2ccc(S(=O)(=O)N(C)CC3CCCO3)cc2)c1C (stereo not given),-4.33%,–
Cc1ccc(NC(=O)Cn2sc3ccccc3c2=O)cc1,–,4.61 µM (active)
COc1ccc(CCC(=O)N2CCN(S(=O)(=O)c3ccc(OC)cc3)CC2)cc1,-25.9%,–
O=C1NC(O)CCN1C1CC(O)C(CO)O1 (stereo not given),-0.775%,–
O=c1ccn([C@@H]2O[C@H](CNS(=O)(=O)c3cc4ccccc4s3)[C@@H](O)[C@H]2O)c(=O)[nH]1,-10.7%,–
CCCOc1ccc(C(=O)C(CCC(CNCC)C(=O)c2ccc(OCCC)cc2)CNCC)cc1 (stereo not given),–,0.651 µM (active)
O=c1c2ccccc2nc2n1C(CSc1ccc(Cl)cc1)CN2 (stereo not given),-1.74%,–
CCOC(=O)N1CCN(CC(=O)c2c(C)[nH]c3ccccc23)CC1,–,18.4 µM (active)
CCOC(=O)C1CCCN(C(=O)c2ccc3c(c2)sc2nc(-c4ccc(CC)cc4)cn23)C1 (stereo not given),–,4.11 µM (active)
O=C(c1ccc(CN2CCOCC2)cc1)N1CCN(c2ccccc2F)CC1,8.09%,–
C[C@@H]1CC[C@]2(O[C@@H](CCO)C[C@H](O)[C@H]2O)O1,-8.7%,–
C=CCOc1ccc(/C=C/C(=O)OC(C)C(=O)Nc2ccc(NC(C)=O)cc2)cc1 (stereo not given),4.08%,–
CN1CCN(CCNC(=O)Nc2ccccc2[N+](=O)[O-])CC1,1.85%,–
Cc1ccc(C)c(NC(=O)CCC(=O)NNC(=O)c2cccs2)c1,-8.35%,–
CCc1ccc(CNC(=O)C2CCCN(c3nc4ccccc4o3)C2)cc1 (stereo not given),-19.6%,–
Cn1ncc2c(N3CCCCC3)nc(NCCCO)nc21,-2.76%,–
CCN(CC(=O)Nc1ccc(NC(C)=O)cc1)C(=O)C1CC(=O)N(c2ccc3c(c2)OCCO3)C1 (stereo not given),-1.1%,–
